Shiga inhibitor: A qHTS for Small Molecule Inhibitors of Shiga Toxin; hit rate 9.2% among 290,000; inhibition, % at 38.7 µM; Vero cells, Shiga toxin protein synthesis inhibition reporter; in the data active = inhibition mostly above about 28%, no sharp cut-off; inactive = mostly below about 43%; note: 0% is about no effect
Pf growth 96h: Primary qHTS for delayed death inhibitors of the malarial parasite plastid, 96 hour incubation; P. falciparum luciferase reporter growth, 96 h; hit rate 6.9% among 320,000; Potency, µM (highest dose often 28.7 µM), for the others: at the highest dose activity change, negative = inhibition, usual class: inhibitors; note: potency is the fitted concentration of half-maximal effect; % is set by controls: 0 for no effect and ±100 for the full control effect
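Plates of compound plus infected erythrocytes (2% hematocrit, 0.05% parasitemia final) incubate 96 hours, 37 C, 5% CO2. Detection reagent added; reduced luminescence from the parasites' luciferase reporter flags inhibition.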
Pf growth 48h: Primary qHTS for delayed death inhibitors of the malarial parasite plastid, 48 hour incubation; P. falciparum luciferase growth in erythrocytes, 48 h; Potency, µM (series often up to 28.7 µM), inactives show top-dose activity change, negative = inhibition, actives largely listed as inhibitors; hit rate 5.9% among 310,000; AID 504832, 2011; note: potency is the fitted concentration of half-maximal effect; % is set by controls: 0 for no effect and ±100 for the full control effect
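Firefly luciferase activity from engineered P. falciparum reports growth; inhibitors lower the luminescent signal. Cultures contained 2% hematocrit erythrocytes at 0.1% final parasitemia.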
HCMV inh: qHTS Assay for inhibitors of the human cytomegalovirus (HCMV) | HFF cells, HCMV-luciferase reporter, 72 h; active compounds read low | activity change, negative = inhibition, % at 57.5 µM | hit rate 4.5% among 410,000 | AID 1259415, 2018; in the data active = activity change below about -60%; inconclusive = no clear call, values can overlap the other calls; inactive = above about -39%; note: % is set by controls: 0 for no effect and ±100 for the full control effect
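HFF cells seeded 16 h at 37C, treated with compounds, infected with luciferase-reporter HCMV at MOI 1 PFU/cell; luciferase read at 72 h post infection, normalized to buffer-only and Salinomycin controls.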
Cycloheximide cs: Cycloheximide Counterscreen for Small Molecule Inhibitors of Shiga Toxin; AID 2314, 2010; max response, %; hit rate 12% among 300,000; cell reporter, cycloheximide protein synthesis inhibition counterscreen; in the data active = max response mostly above about 13%, no sharp cut-off; inactive = mostly below about 14%; note: read at 38.3 µM for the half of the compounds with a filed dose; 0% is about no effect
* marks the source's active call; other numbers are inactive results; ? = inconclusive; · = not tested or not shown; [ ] = remark or other dose. An excerpt weighted towards active compounds, which were near 20% of everything screened. Unless noted, calls come from the whole dose curve; as a rule, active = well fitted inhibition curve with a large enough effect; inconclusive = small, poorly fitted or top-dose-only effect, or another doubt; inactive = no such curve, though single readings can be large or run the other way.

SMILES	Shiga inhibitor	Pf growth 96h	Pf growth 48h	HCMV inh	Cycloheximide cs
CCC1=C(OC(=O)N(CC)CC)N2C(=O)OC(=NCCc3c[nH]c4ccccc34)[C@]2(Cc2ccccc2)[C@H]2C1=CC[C@H]1C(=O)N(C)C(=O)[C@H]12	9	12µM*	10µM*	?	-6
CCC(=O)NC(c1ccccc1Cl)c1c(O)ccc2ccccc12 (stereo not given)	-6	-20%	10µM*	?	-1
C/C(CC(=O)Nc1cc(C)ccn1)=N\NC(=O)C(=O)Nc1cccc(C)c1	32	1.5µM*	82%	9	26*
NC(=O)c1ccc(NC(=O)CN2CCN(c3ccccc3)CC2)cc1	·	?	3%	-22	-3
O=C(Nc1ccc(Cl)c(Cl)c1)Nc1ccc(N2CCCC2)c(S(=O)(=O)Nc2ccccc2Cl)c1	18	3.7µM*	13µM*	-99*	8
Cc1ccc(NS(=O)(=O)c2c(C)nc3sccn3c2=O)c(Cl)c1	·	·	·	8	·
CC(CCc1ccccc1)NC(=O)c1ccc(NC(=O)c2cccc(Br)c2)cc1 (stereo not given)	-14	9.3µM*	15µM*	6	-7
Cc1nc2c(-c3ccc(F)cc3)cnn2c2c1CCC2	53*	-18%	70%	0	38*
CCN(CC)CC(C)(C)COC(=O)c1oc2ccccc2c1C	43*	33%	4%	-19	16
CCCCC(=O)Nc1ccc(N2CCCC2)cc1	·	·	·	4	·
O=C(Cc1ccc(-c2ccccc2)cc1)N1CCOCC1	17	-1%	10%	-8	9
Cc1cnc(C(=O)OCC(=O)N2CCN(C(=O)c3ccco3)CC2)cn1	1	5.2µM*	-1%	3	-1
O=C(Cn1ncc(Cl)c(Cl)c1=O)N1CCOCC1	38*	?	?	-99*	23*
COc1ccc(NCc2ccccc2[N+](=O)[O-])cc1OC	4	?	?	5	4
Cc1ccc(-n2cc(CNC(C)c3cnn(C)c3)c(-c3ccc(F)cc3)n2)cc1 (stereo not given)	-17	?	?	-39	-2
Cc1c(C(=O)Nc2ccc(OCc3ccccc3)cc2)cccc1[N+](=O)[O-]	-4	-1%	-12%	-3	8
Cc1nonc1C(=O)N/N=C/c1ccc(O)cc1O	8	23%	7%	15	-4
COc1ccc(Oc2cnn(-c3ccccc3)c(=O)c2Br)cc1	9	0%	-14%	-38	5
COC(=O)C1=CN(Cc2ccc(F)cc2)C=C(C(=O)OC)C1c1cc(OC)c(OC)c(OC)c1	-4	-28%	1.3µM*	55	-3
CC1(C)CC(=O)CC(C)(C)N1O	·	·	·	26	·
CC(C)CSc1nsc(N)n1	50	·	98%	113	31
COc1ccccc1OCCNC(=O)C1CC(=O)N(Cc2ccccc2)C1 (stereo not given)	·	16%	?	22	·
CC(=O)c1nnn(-c2cccc([N+](=O)[O-])c2)c1C	1	23%	33%	9	-3
Cc1onc(-c2ccccc2Cl)c1C(=O)NC(=S)Nc1ccccc1F	12	46%	4.1µM*	?	9
Cc1cc(C(=O)NCCC(c2ccccc2)c2ccccc2)c(C)o1	40	?	·	3	26*
SMILES	Shiga inhibitor	Pf growth 96h	Pf growth 48h	HCMV inh	Cycloheximide cs
CC1CCc2[nH]c3ccc(C(=O)NCCCOC(C)C)cc3c2C1 (stereo not given)	33	-11%	12%	-20	14
Cc1ccc2nc(NC(=O)CCCc3nc4ccccc4s3)sc2c1	117	160%	·	26	42*
O=[N+]([O-])c1ccc(N2CCN(S(=O)(=O)c3ccccc3)CC2)cc1NCc1ccco1	10	13µM*	-20%	·	4
CCCCCCN1C[C@@H](n2cc(-c3ccc(F)cc3)nn2)[C@H](O)C[C@@H]1c1ccc(Cl)cc1	·	·	·	-95*	·
COc1ccccc1COCC(O)CN1CCCCC1CO (stereo not given)	-1	?	-14%[0.00184 µM]	-35	1
O=c1cc(CN2CCN(C/C=C/c3ccccc3)CC2)c2cc(O)ccc2o1	-11	2.9µM*	3.3µM*	-33	-2
C/C(=N\Nc1cc(C)nc(-c2ccccc2O)n1)c1ccccc1	151	?	-86%	?	31*
CCOc1ccc(NC(=O)c2sc3nc(N4CCOCC4)c4c(c3c2N)CC(C)(C)OC4)cc1	-3	?	?	1	-1
C/C(=N/NC(=O)c1ccc2nc[nH]c2c1)c1cccs1	55*	134%	149%	-29	39*
Oc1cc(NCc2ccccc2)cc2cccnc12	·	2.6µM*	1.9µM*	·	·
CC1=Nn2c(nnc2-c2cccs2)SC1	15	34%	·	-1	-2
COc1ccc(-n2c(=S)[nH]c3ccc(C)cc3c2=O)cc1	·	·	·	5	·
C[C@@H]1CCCCO[C@@H](CN(C)C(=O)Nc2ccc3c(c2)OCO3)[C@@H](C)CN([C@H](C)CO)C(=O)c2cc(N(C)C)ccc2O1	·	·	·	19	·
COc1cccc(NC(=O)CSc2nnc(Cc3cccn3C)n2-c2ccc(F)cc2)c1	29*	4.1µM*	?	10	19*
COc1ccccc1CC(=O)N1CCN(c2ccccn2)CC1	-1	?	18%	-73*	7
Cc1ccc2nc(NC(=O)c3nc(SCc4ccccc4C)ncc3Cl)sc2c1	·	·	·	-2	·
CC1(C)CCC(=NNC(N)=S)CC1	·	·	·	0	·
N#Cc1cc(C(=O)c2cc(Br)ccc2O)cn(C2CC2)c1=O	-20	?	?	25	-5
CC1CCCN(c2nc(N(C)c3ccccc3)nc(N)c2[N+](=O)[O-])C1 (stereo not given)	36	10%	-2%	7	20*
COc1ccc(S(=O)(=O)N(Cc2ccccc2)c2ccccc2C(=O)O)cc1	·	13µM*	2%	12	-2
Cc1cccc2c1-c1sc(C(=O)Nc3ccccc3C(N)=O)cc1CO2	·	·	·	101	·
CC(=O)Nc1cccc(NC(=O)CSc2nnnn2Cc2ccccc2)c1	5	5.9µM*	33%	-1	-1
CCOc1ccc(NS(=O)(=O)c2ccc3c(c2)CCCN3C(=O)C2CCC2)cc1	·	·	·	-9	·
CC(C)OC(=O)c1c(F)c(F)c(N2CCOCC2)c(F)c1F	-24	·	9%	?	-1
CC(C)CNC(=O)[C@H](Cc1ccccc1)NC(=O)c1cccs1	-4	9%	-15%	?	-5
CC(=O)c1cnc2cc(-c3ccc(C)cc3)nn2c1C	13*	-2%	461%	73	26*
CC(C)OC(=O)CSc1nnc(CNc2nc(-c3ccccc3)cs2)n1C	8	88%	2.3µM*	4	12
COc1ccc(C(=O)NCc2cccs2)cc1S(=O)(=O)N1CCOCC1	-5	4.1µM*	?	7	6
NC(=O)CSCc1cccc(Br)c1	6	·	22%	26	5
COc1ccc(S(=O)(=O)N2CCC(c3ccncc3)CC2)cc1OC	·	·	·	-15	·

Screens as filed in PubChem BioAssay.
